# The OligoGym collection
# Columns and labels:
# Experiment in all cases: pooled miR-30 sensor sort-seq; sequence = guide strand
# Details in all cases: shRNA
# APLNR = molecular target: APLNR
# APOBEC3A = molecular target: APOBEC3A
# ARHGAP30 = molecular target: ARHGAP30
# ARPC4 = molecular target: ARPC4
# ASPRV1 = molecular target: ASPRV1
# ATP10B = molecular target: ATP10B
# ATP6V0A4 = molecular target: ATP6V0A4
# ATP7B = molecular target: ATP7B
# ATP8A2 = molecular target: ATP8A2
# Note: reference of the scale not given here.
sequence,measurement,setting,value
TAGCGGTCGAAGCTGAGGCCGG,sensor-assay potency score (higher = more potent),APLNR,-1.22
TAACAGGTCAGCATGATGGTGA,sensor-assay potency score (higher = more potent),APLNR,0.0238
TTGATCGGGAGCATACTGCTTT,sensor-assay potency score (higher = more potent),APOBEC3A,0.642
TGGTCCATCTTGACCGAGGTGC,sensor-assay potency score (higher = more potent),APOBEC3A,-0.749
TTGTTGGATTTATCCTCCCTGT,sensor-assay potency score (higher = more potent),ARHGAP30,-0.894
TGTGTTTGTACATCTGCTCTGT,sensor-assay potency score (higher = more potent),ARPC4,0.568
TTGAGGTCATTGATGACTTCAA,sensor-assay potency score (higher = more potent),ASPRV1,-0.277
TGAGATAGTAGCCCTTACCCAT,sensor-assay potency score (higher = more potent),ASPRV1,-0.959
TTGATGGTGACCCTCTGCCTGG,sensor-assay potency score (higher = more potent),ATP10B,-1.45
ATCTTCTTGATTTTCTGCCTGA,sensor-assay potency score (higher = more potent),ATP6V0A4,-0.439
TTCAGGAGCAGAGACCACTTGT,sensor-assay potency score (higher = more potent),ATP7B,-0.382
TAGAGTCCAAGACAAAGCCCAT,sensor-assay potency score (higher = more potent),ATP7B,-1.12
TAGTTAAACAGAAACATGTTGA,sensor-assay potency score (higher = more potent),ATP6V0A4,-0.563
ATAGGCATCAACAATATTCTGG,sensor-assay potency score (higher = more potent),ATP6V0A4,-0.65
TTGTATAAGATGATGAACGTCA,sensor-assay potency score (higher = more potent),ATP8A2,2.4e-06
ATAGCGTCACTGACATCGCTAG,sensor-assay potency score (higher = more potent),ATP7B,-0.788
TTCAACATAACACATTGCCTGA,sensor-assay potency score (higher = more potent),ATP8A2,-0.505
TAGCTCTGGCTGTCTTCCGGTT,sensor-assay potency score (higher = more potent),ATP7B,-1.3
TAATACATATCTGTGTCCCAGT,sensor-assay potency score (higher = more potent),ATP8A2,-0.374
TTGTTCTGGAACTCAACCCAGT,sensor-assay potency score (higher = more potent),ATP6V0A4,-0.422
TAGCACTTGAGCTGCAGGGATG,sensor-assay potency score (higher = more potent),ATP7B,-1.64
TTCTGCACCTTGATGAGCCAGG,sensor-assay potency score (higher = more potent),ATP6V0A4,-0.64
TTGTGTTGAAGCCTTCGCCATT,sensor-assay potency score (higher = more potent),ATP8A2,-1.44
TGACTGGACATATCCAGGGAGC,sensor-assay potency score (higher = more potent),ATP7B,-1.47
TTGAGTATACTTCACAACCTCA,sensor-assay potency score (higher = more potent),ATP8A2,-0.741
TTGTGACAAACACATCTCCTCG,sensor-assay potency score (higher = more potent),ATP6V0A4,-1.11
TATCTTGTGCGCCATCTCCAGG,sensor-assay potency score (higher = more potent),ATP7B,-1.02
TTCCTCTTTACAGTATTTGGTG,sensor-assay potency score (higher = more potent),ATP7B,-0.123
TCTCGTGGTCTGTCATAGCGTC,sensor-assay potency score (higher = more potent),ATP7B,-0.487
TGTCCTGCTCAGCTTGTGGTGA,sensor-assay potency score (higher = more potent),ATP7B,-0.618
TCTTTGAACTGAACCAATCCGA,sensor-assay potency score (higher = more potent),ATP6V0A4,0.235
TTTCATCTCGTGGTCTGTCATA,sensor-assay potency score (higher = more potent),ATP7B,-1.47
AATGCTAGCCACCACATCCAGC,sensor-assay potency score (higher = more potent),ATP7B,-0.992
TTTGTTGATGCCAACCTGGGTG,sensor-assay potency score (higher = more potent),ATP7B,-0.00244
TTCCTGTAACTCTCCTTCCAGT,sensor-assay potency score (higher = more potent),ATP6V0A4,-0.817
TATAGCACTTGAGCTGCAGGGA,sensor-assay potency score (higher = more potent),ATP7B,-0.435
